Structures are written as SMILES. ± gives the standard deviation of the averaged measurements.

The assay deals with Drosophila ezoana antennal basiconic sensillum ab10. The assay can be described thus: odor-evoked OSN spike response (post minus pre-stimulus); higher = stronger neuronal excitation. The conditions noted are these: odor dilution: 10^-4. Here is the method:
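Single sensillum recordings from antennal basiconic sensilla of D. ezoana. A 500 ms pulse of odorant (10^-4 in mineral oil or DMSO) was delivered; the response is the change in action potential frequency between the 1 s pre- and post-stimulus windows (spikes/s).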
`CC(C)=O` [acetone]: the “odor-evoked OSN spike response” value worked out at 76.3 ± 21 spikes/s.

These data come from the supplement of paper PMC10477191.
